Screening results from PubChem.
In the library only some 6.8% were active in any assay of this set; here they are far more common.
PTAP TSG101 blk: blocks PTAP/TSG101 interaction to inhibit HIV-1 budding; AID 493005; Fluorescence polarization, FITC-PTAP peptide / Tsg101 binding; 340,000 tested, under 10 active; Potency, µM (highest dose often 115 µM), for the others: top-dose activity change, negative = inhibition, most hits filed as inhibitors; active = well fitted inhibition curve with a large enough effect in the main read-out, with a control signal flat, not every such curve was filed as active; inconclusive = small, poorly fitted or top-dose-only effect, or effect the other way, or a change in a side signal; inactive = no such curve, though single readings can be large or run the other way; note: % of control where 0% means no effect
Target sequence (Q99816 whole entry, looked up): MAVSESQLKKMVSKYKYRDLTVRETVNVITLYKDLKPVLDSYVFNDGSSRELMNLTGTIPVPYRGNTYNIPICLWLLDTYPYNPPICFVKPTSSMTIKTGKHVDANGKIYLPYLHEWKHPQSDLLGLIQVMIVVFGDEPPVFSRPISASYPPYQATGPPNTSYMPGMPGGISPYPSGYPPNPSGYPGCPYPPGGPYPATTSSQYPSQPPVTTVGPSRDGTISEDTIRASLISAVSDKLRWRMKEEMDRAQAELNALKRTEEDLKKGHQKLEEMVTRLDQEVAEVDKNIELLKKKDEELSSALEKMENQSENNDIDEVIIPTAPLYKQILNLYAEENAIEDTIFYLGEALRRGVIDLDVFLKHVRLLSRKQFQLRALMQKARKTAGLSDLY
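Fluorescence anisotropy tracks displacement of a FITC-tagged PTAP peptide (50 nM) from the Tsg101 binding domain (10 uM), following a 20 min room-temperature incubation at pH 7.5.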
KB-V1 MDR tox: KB-V1 MDR subline cytotoxicity; KB-V1 MDR cells viability, CellTiter-Glo, 72 h; Potency, µM (top dose mostly 46.1 µM), actives largely listed as cytotoxic; hit rate 3.4% among 400,000; note: % is set by controls: 0 for no effect and ±100 for the full control effect; nearly all actives have a fitted effect of over 60% in size
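KB-V1 cells (P-gp-expressing MDR subline of KB-3-1) in phenol-red-free DMEM with 10% FBS were exposed to library compounds over a concentration series for 72 h at 37 degrees C. Viability read by CellTiter-Glo luminescence; concentration-effect curves fitted after normalization.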
SW480 rerep: inducers of DNA re-replication in SW480 colon cancer cells; SW480 DNA re-replication, Hoechst DNA content imaging, 48 h; Potency, µM (top dose mostly 46.1 µM), without a hit: top-dose re-replication activation, usual class: activators; hit rate 1.8% among 340,000; AID 624297; note: % of control where 0% means no effect; nearly all actives have a fitted effect of over 55% in size
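Per well, 250 cells were exposed to pinned compound for 48 hr. Nuclear DNA was visualised with Hoechst (40 min, 37 C) and total object intensity recorded by fluorescence scanning.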
KB-3-1 tox: KB-3-1 parental cell cytotoxicity; KB-3-1 viability, CellTiter-Glo ATP luminescence, 72 h; Potency, µM (top dose mostly 46.1 µM), most hits filed as cytotoxic; hit rate 1.4% among 400,000; AID 1347075; note: % is set by controls: 0 for no effect and ±100 for the full control effect; nearly all actives have a fitted effect of over 60% in size
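Using CellTiter-Glo luminescence, growth of non-resistant KB-3-1 adenocarcinoma cells is assessed 72 h after pin-tool compound addition at 37 °C. Normalized responses across the concentration series yield fitted curves.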
MCF10A rerep: inducers of DNA re-replication in MCF 10A breast cells. MCF 10A DNA re-replication, Hoechst nuclear intensity, 48 h. Potency, µM (series often up to 46.1 µM), without a hit: top-dose activity, positive = re-replication, actives largely listed as activators. hit rate 2.9% among 350,000; note: % of control where 0% means no effect; nearly all actives have a fitted effect of over 50% in size
PINK1 expr mod: PINK1 expression modulation; PINK1 immunofluorescence, high-content cytometry, 24 h; Potency, µM (doses to about 76.6 µM), without a hit: at the top dose activation (PINK1 increase), usual class: activators; hit rate 0.2% among 410,000; AID 624263; active = well fitted activation curve with a large enough effect; inconclusive = small, poorly fitted or top-dose-only effect; cell line not stated here; note: % of control where 0% means no effect; nearly all actives have a fitted effect of over 65% in size
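Compound titrations (5 concentrations, 24 h) on a stable cell line; DMSO and CCCP controls. Endpoint: fixed-cell PINK1 immunofluorescence with mitochondrial, cell and nuclear markers, scanned by microplate cytometer.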
An asterisk follows results filed as active; ! = not active in a repeat; [ ] = dose if it differs, or a comment. Unless noted, calls come from the whole dose curve; as a rule, active = well fitted curve in the direction sought with a large enough effect; inconclusive = small, poorly fitted or top-dose-only effect, or another doubt; inactive = no such curve, though single readings can be large; an effect the other way counts as inactive or inconclusive. Potency is the fitted concentration of half-maximal effect.

Screening O=C(c1cnccn1)N1CCc2c([nH]c3ccccc23)C1c1cccc(Cl)c1 (stereo not given) returned PTAP TSG101 blk 2%, KB-V1 MDR tox 23µM*, SW480 rerep 21%, KB-3-1 tox inconclusive, MCF10A rerep 29% and PINK1 expr mod 2%.
CCOC(=O)C1CCCN(C(=O)c2cnn(-c3ncc4c(n3)-c3ccccc3CC4)c2C)C1 (stereo not given) was read as PINK1 expr mod 0%.
For O=C1OCCN1C(=O)[C@H]1[C@H](c2ccc(Cl)cc2)C(c2ccc(F)cc2)=NN1c1ccc(Br)cc1 the results were PTAP TSG101 blk -1%, KB-V1 MDR tox inactive, SW480 rerep 21µM*, KB-3-1 tox inactive, MCF10A rerep inconclusive and PINK1 expr mod 4%.
Screening O=C(c1c[nH]c2ccccc12)C(Cl)c1ccccc1 (stereo not given) returned PTAP TSG101 blk 2%, KB-V1 MDR tox inconclusive, SW480 rerep inconclusive, KB-3-1 tox inactive, MCF10A rerep 23µM* and PINK1 expr mod -2%.
CCCCOC(=O)Nc1ccc(S(=O)(=O)Nc2nc(C)cc(C)n2)cc1 was read as KB-V1 MDR tox inactive, SW480 rerep 1%, KB-3-1 tox inactive, MCF10A rerep 2% and PINK1 expr mod 3%[38.3 µM].
`CCN1CC=C2C(C#N)=C(N)C(C#N)(C#N)C(CCc3ccccc3)C2C1` (stereo not given) gave PTAP TSG101 blk inconclusive, KB-V1 MDR tox inconclusive, SW480 rerep 10%, KB-3-1 tox inactive, MCF10A rerep inconclusive and PINK1 expr mod 10µM*.
`O=C(Cn1cc(S(=O)(=O)Cc2ccccc2F)c2ccccc21)Nc1ccc(F)c(Cl)c1` gave KB-V1 MDR tox inconclusive, KB-3-1 tox inconclusive and PINK1 expr mod 35µM*.
For COC(=O)c1c(-c2ccc(N(C)C)cc2)sc2ccc(OC)cc12 the results were PTAP TSG101 blk -2%, KB-V1 MDR tox inactive, SW480 rerep 15µM*, KB-3-1 tox inactive, MCF10A rerep inconclusive and PINK1 expr mod 2%.
CC(C)(C)CC(C)(C)c1ccc(O)c(-n2nc3ccccc3n2)c1 was read as SW480 rerep 2% and MCF10A rerep 27µM*.
Screening CC(C)Oc1ccc(C(=O)OC(C)C(=O)Nc2nc(-c3cccc([N+](=O)[O-])c3)cs2)cc1 (stereo not given) returned PTAP TSG101 blk -2%, KB-V1 MDR tox inactive, SW480 rerep -2%, KB-3-1 tox inactive, MCF10A rerep -1% and PINK1 expr mod 4%.
Screening COC(=O)[C@@]1(Cc2ccc(OC)cc2)[C@H]2c3cc(C(=O)N(C)C)n(C[C@H](O)CO)c3C[C@H]2CN1C(=O)c1ccccc1 returned PTAP TSG101 blk -1%, KB-V1 MDR tox inactive, SW480 rerep 2%, KB-3-1 tox inactive, MCF10A rerep 0% and PINK1 expr mod 0%.
For COc1ccc(-n2c(SCC(=O)NCCCN3CCCC3=O)nnc2C(C)N2CCCCC2)cc1 (stereo not given) the results were PTAP TSG101 blk 0%, KB-V1 MDR tox inactive, SW480 rerep -27%, KB-3-1 tox inactive, MCF10A rerep 1.3µM* and PINK1 expr mod 1%.
Screening O=C(COC(=O)CNC(=O)c1ccc([N+](=O)[O-])o1)Nc1ncc(Cl)cc1Cl returned PTAP TSG101 blk 0%, KB-V1 MDR tox inactive, SW480 rerep -3%, KB-3-1 tox inactive, MCF10A rerep inconclusive and PINK1 expr mod 8%.
Screening COc1cc(-c2noc(C)c2C#Cc2ccsc2)cc(OC)c1OC returned PTAP TSG101 blk -2%, KB-V1 MDR tox 3.3µM*!, SW480 rerep inconclusive, KB-3-1 tox inconclusive, MCF10A rerep inconclusive and PINK1 expr mod 2%.
CC(C)(C)c1ccc(C(=O)C[n+]2ccc(Cl)c3ccc(Cl)cc32)cc1 was read as KB-V1 MDR tox inconclusive and KB-3-1 tox 0.26µM*.
`Cc1ccc2nc3sc(C(=O)N4CCCc5ccccc54)c(N)c3cc2c1` gave PTAP TSG101 blk inconclusive, KB-V1 MDR tox 6.5µM*, SW480 rerep 3.7µM*, KB-3-1 tox inconclusive, MCF10A rerep inconclusive and PINK1 expr mod 14%[38.3 µM].
For Cc1oc2ncn(CC(C)C)c(=O)c2c1C(=O)NCCc1ccc(Cl)cc1 the results were KB-V1 MDR tox inactive, KB-3-1 tox inactive and PINK1 expr mod 3%.
O=C(Nc1ccc2c(c1)OCCO2)C1CCN(S(=O)(=O)c2ccc(Br)s2)CC1 was read as PTAP TSG101 blk -4%, KB-V1 MDR tox 10µM*, SW480 rerep inconclusive, KB-3-1 tox inconclusive, MCF10A rerep -4% and PINK1 expr mod -2%.
For O=C(NC1CCCCC1)c1ccc(S(=O)(=O)NCc2ccco2)cc1 the results were PTAP TSG101 blk -3%, KB-V1 MDR tox 15µM*, SW480 rerep -10%, KB-3-1 tox inactive, MCF10A rerep 3% and PINK1 expr mod 38%[38.3 µM].
Screening COCCCNc1nc2c(S(=O)(=O)c3ccccc3)nnn2c2ccc(Cl)cc12 returned KB-V1 MDR tox inactive, KB-3-1 tox inactive and PINK1 expr mod -2%.
For COc1cc(C2c3cc4c(cc3C(OC3OC5COC(c6cccs6)OC5C(O)C3O)C3COC(=O)C23)OCO4)cc(OC)c1O (stereo not given) the results were PTAP TSG101 blk -1%, KB-V1 MDR tox inactive, SW480 rerep inconclusive, KB-3-1 tox 4.1µM*, MCF10A rerep inconclusive and PINK1 expr mod 0%.
Cc1ccc(C)c(N2CCN(C(=O)c3ccc(CS(=O)(=O)c4ccccc4C)o3)CC2)c1 was read as PTAP TSG101 blk -3%, KB-V1 MDR tox inconclusive, SW480 rerep inconclusive, KB-3-1 tox inconclusive, MCF10A rerep inconclusive and PINK1 expr mod 6%[38.3 µM].
Screening O=C(NCCN1C(=O)S/C(=C\c2ccccc2F)C1=O)C1CCN(S(=O)(=O)c2cccs2)CC1 returned PTAP TSG101 blk 4%, KB-V1 MDR tox inactive, SW480 rerep -2%, KB-3-1 tox inactive, MCF10A rerep inconclusive and PINK1 expr mod -3%.
Cc1cc(C)n(-c2nnc(NCc3ccc(Cl)cc3)nn2)n1 was read as PTAP TSG101 blk 0%, KB-V1 MDR tox inactive, SW480 rerep 12µM*, KB-3-1 tox inactive, MCF10A rerep 19% and PINK1 expr mod 0%.
`Cc1cccc(C)c1Nc1nc2ccccc2nc1NS(=O)(=O)c1ccccc1` gave KB-V1 MDR tox inactive, KB-3-1 tox inactive and PINK1 expr mod -1%.
Screening CC(=O)c1ccc(Nc2nc(C)cc(C)n2)cc1 returned PTAP TSG101 blk -1%, KB-V1 MDR tox inactive, SW480 rerep 2%, KB-3-1 tox inactive, MCF10A rerep 1% and PINK1 expr mod 3%.
For Cc1ccc(NCCN(C)C)c2c(=O)c3cc(O)ccc3sc12 the results were PTAP TSG101 blk -1%, KB-V1 MDR tox 12µM*, SW480 rerep inconclusive, KB-3-1 tox inconclusive, MCF10A rerep 8% and PINK1 expr mod -4%.
